Screens (PubChem)
Pf Dd2 inh: qHTS Primary assay for Inhibitors of Plasmodium falciparum Dd2 growth in vitro. P. falciparum Dd2 growth, SYBR Green, 72 h. Potency, µM (doses to about 28.9 µM), actives largely listed as inhibitors. 120,000 tested, 4.3% active; active = well fitted inhibition curve with a large enough effect; note: nearly all actives have a fitted effect of over 65% in size
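Infected erythrocytes (Dd2, 0.3% parasitemia, 2.5% hematocrit final) are added to compound in RPMI-1640/Albumax II medium, grown 72 h at 37C in low oxygen, then lysed with saponin/Triton-X containing SYBR Green and read by fluorescence.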
Hits are given with their value; 0 = inactive. This is one part of a sample in which hits are shown more often than they occur.

SMILES | Pf Dd2 inh
O=C(Cn1c(-c2cccs2)cc2cc(F)ccc21)NCCCN1CCN(c2ccc(F)cc2)CC1 | 6.3µM
COCC(=O)N[C@H]1CC[C@]2(C)CC[C@@H]([C@H](C)C(=O)N3CCOCC3)[C@H](O)[C@H]2[C@@H]1C | 0
COc1cc(CNC2CCCCCCC2)ccc1OCC(O)CN1CCSCC1 (configuration not stated) | 8.9µM
COc1ccc2c(c1)OCC(C(=O)NCc1nnnn1-c1ccccc1)C2 (configuration not stated) | 0
Cc1ccc(C(=O)Nc2ccc(NC(=O)CCCn3cncn3)cc2)o1 | 0
CNC(=O)c1c(NC(=O)/C=C/c2ccccc2Cl)sc2c1CCC2 | 0
CC(C)C(=O)N1CCCC(c2noc(COc3ccccc3F)n2)C1 (configuration not stated) | 0
CCOC(=O)C1=C(CN2CCN(c3ccc(OC)cc3)CC2)NC(=O)NC1c1ccc(Cl)cc1 (configuration not stated) | 0
COC1CCC12CCN(C(=O)c1ccncc1)CC2 (configuration not stated) | 0
O=C(Nc1sc2c(c1C(=O)Nc1ccccc1Cl)CCCC2)c1ccccc1F | 0
CC1=C[C@@H](CNC(=O)c2ccccc2)[C@H](C(C)C)C[C@H]1Cc1nc2ccc(C)cc2[nH]1 | 0
CC(=O)N1CCc2sc(C(=O)NCc3cccc(Cl)c3)cc2C1 | 0
COC(=O)c1ccc2nc(C[C@@H]3C[C@@H](C(C)C)[C@H](CNC(=O)c4ccccc4)C=C3C)[nH]c2c1 | 8.91µM
Cc1ccc(C(=O)N2CCC(n3cc(-c4nc(C)no4)nn3)CC2)cc1 | 0
COCCn1cnnc1CCNC(=O)c1oc2cc(OC)ccc2c1C | 0
COCCO[C@H]1C(=O)N(C2CCN(C(=O)c3ccncc3)CC2)[C@H]1c1ccncc1 | 0
COc1ccccc1NC(=O)N1CCC(N(C(=O)C2CC2)C2CCOCC2)CC1 | 4.5µM
COc1cc(NC(=O)Cn2cccc2-c2nc(-c3ccc(OC)c(F)c3)no2)cc(OC)c1 | 0
Cc1noc(C)c1CC(=O)N1CCC(CC(=O)N(C)Cc2ccccc2)C1 (configuration not stated) | 0
CCCc1ccc2oc(C(=O)NCCc3nncn3CC)c(C)c2c1 | 0
Cc1ccc(C(=O)N2C[C@@H](N)C[C@H]2C(=O)NC(C)C)cc1N1CCNC1=O | 0
O=C(NCc1ccccc1)c1ccc2nccn2c1 | 0
COc1ccc(C(=O)N2CCC(Cc3nc(-c4ccc(F)cc4)no3)CC2)c(C)c1 | 0
CNC(=O)[C@@H]1C[C@@H](n2cc(CNC(=O)Nc3ccc(C)c(Cl)c3)nn2)CN1 | 0
O=C(Nc1cccc(-c2ccco2)c1)C1CCN(C(=O)NCc2ccco2)CC1 | 0
SMILES | Pf Dd2 inh
Fc1ccccc1N1CCN(c2ncc3c(n2)CCN(Cc2ccc(Br)s2)C3)CC1 | 0
CCN1c2cc(C(=O)NCc3ccc(OC)cc3)ccc2C(=O)N2CCCCCC21 (configuration not stated) | 0
O=C(COc1ccccc1)N(Cc1cccnc1)c1nc2c(F)cc(F)cc2s1 | 0
CC(=O)Nc1ccc(C2(C(=O)NCc3ccc(F)cc3)CCC2)cc1 | 0
CC(=O)c1ccc(NC(=O)O[C@@H]2CO[C@H]3[C@@H]2OC[C@@H]3NC(=O)Nc2ccccc2)cc1 | 0
COc1cc(-c2onc(C)c2C(=O)NCc2ccc(F)cc2F)cc(OC)c1OC | 0
COc1ccc(-c2cc(N3CCCC(NC(=O)c4cc(C)cc(C)c4)C3)n[nH]2)cc1 (configuration not stated) | 8.9µM
COc1ccc(C2Cn3cnc(-c4nc(-c5ccc(OC(C)C)cc5)no4)c3CO2)cc1 (configuration not stated) | 11µM
CC(C)Oc1ccc(CNC(=O)CC2CCOCC2)cc1 | 0
Cc1ccc(N2CCC(NC(=O)c3ccc(C#N)cc3)C2=O)cc1C (configuration not stated) | 0
COc1ccc(CN2CCC3(C2)C(=O)N(C)c2ccccc23)cc1 (configuration not stated) | 0
CCN1CCC(CCNC(=O)C2CCN(C(=O)N3CC4CC(C3)[C@H]3CCCC(=O)N3C4)CC2)CC1 (some centres not stated) | 0
O=C(NC[C@H]1O[C@@H](CO)[C@@H](O)[C@H]1N1CCN(c2ccc(F)cc2)CC1)c1cccs1 | 0
COC(=O)[C@@H]1Cc2c([nH]c3ccccc23)[C@H]2C[C@@H](NCCc3cnc[nH]3)C[C@@H](c3cccc(Cl)c3)N21 | 0
Cc1ccc(CNC(=O)Cn2c(-c3cccs3)cc3cc(Cl)ccc32)cc1 | 0
COCCc1nncn1C1CCN(S(=O)(=O)c2ccc(Cl)c(C)c2)CC1 | 0
Cc1noc(C)c1-c1cc2c(cc(-c3ccccc3)n2C)c(-c2cnn(C)c2)n1 | 0
N#Cc1ccc(C(=O)N2CCCN(C(=O)C3CC3)C(c3ccccc3)CC(=O)NCC2)cc1 (configuration not stated) | 0
Cc1ccccc1-c1nccc2c(=O)cc(N3CCOCC3)oc12 | 0
NC(=O)[C@@H]1C[C@H](Oc2cccnc2)CN1S(=O)(=O)c1ccccc1 | 0
COc1cc(NC(=O)CSc2nc(-c3ccc(C(C)C)cc3)no2)cc(OC)c1 | 0.71µM
CCCCN(C)CC(O)Cn1cc(/C=C/C(=O)c2ccc(C)cc2)c2ccccc21 (configuration not stated) | 2.5µM
Cc1ccn2c(Nc3c(C)cccc3C)c(-c3ccc(Cl)s3)nc2c1 | 7.9µM
COc1ccc(-c2cc3ccc(O)c(CN4CCCC4)c3oc2=O)cc1 | 5.6µM
c1cncc(-c2cc(-c3cccc4cc[nH]c34)cn3cncc23)c1 | 10µM
SMILES | Pf Dd2 inh
CCCN(Cc1nccn1C)C(=O)c1cccc(C2CCNC2)c1 (configuration not stated) | 0
CCN1c2cc(C(=O)Nc3cccc(F)c3)ccc2C(=O)N2CCCCC21 (configuration not stated) | 0
COC[C@@H]1[C@H](C(=O)N2CCN(c3ccc(F)cc3)CC2)CCC(=O)N1C | 0
COc1ccc(CCNC(=O)c2ccc3c(c2)N=C(C)c2cc(C)ccc2S3)cc1OC | 11µM
COc1ccc(CNC(=O)CCC(=O)N2CC3CCCN3c3ccccc32)c(OC)c1 (configuration not stated) | 0
CC(C)N1CCN(C2CCN(c3ccc4c(c3)CCC4)CC2)CC1CCO (configuration not stated) | 0
CC(C)c1nnc(C2CN(C(=O)Cc3ccc(Br)cc3)CC23CCOCC3)o1 (configuration not stated) | 0
CCC1(N2CCN(C(=O)c3ccc(Cl)s3)CC2)CCN(S(C)(=O)=O)C1 (configuration not stated) | 0
Cc1nn(C)cc1NC(=O)CN1CCC(=O)N(CC2CC2)C(C(C)C)C1 (configuration not stated) | 0
Cc1ccccc1Nc1c(-c2ccc(Cl)s2)nc2cccc(C)n12 | 0
Cc1ccc(-c2noc(-c3ccccc3NC(=O)C3CC(=O)N(c4ccc(C)cc4)C3)n2)cc1 (configuration not stated) | 1.4µM
O=C(NCc1ccncc1)C1CN(S(=O)(=O)c2cccc(Cl)c2)CC12CCOCC2 (configuration not stated) | 0
Cc1cnc(C(=O)NCCc2ncc(C)n2C2CC2)cn1 | 0
Cc1ccc(-c2nnc(C3CN(C(=O)c4ccco4)CC34CCOCC4)o2)cc1 (configuration not stated) | 0
Cc1ccc(NC(=O)CCn2nc(C)c3c(C)n(-c4ccccc4)nc3c2=O)cc1Cl | 0
O=C1CCN(C(=O)[C@@H]2CCCN2S(=O)(=O)c2cccc3cccnc23)CCCCCCN1 | 0
COc1cc(CNCc2c(C(=O)O)c(C)n(Cc3cccc(Cl)c3)c2C)cc(OC)c1OC | 0
COc1ccc(CC(=O)NC2CCCc3c2[nH]c2ccccc32)cc1OC (configuration not stated) | 0
CCc1csc(CNC(=O)c2ccc(N3CC[C@H](O)C3)nc2)n1 | 0
COc1ccc(N2CCN(c3nc(C(=O)NC4CC4)cs3)CC2)cc1 | 0
COc1cccc(-c2ncc3c(n2)OCCN(Cc2ccc(F)cc2F)C3=O)c1F | 10µM
O=C(Cn1nc2n(c1=O)CCCCC2)N1CCN(c2ccc(F)cc2)CC1 | 0
O=C(O)c1ccnc(-c2ccnc(NCCN3CCCCC3=O)n2)c1 | 0
Cc1ccc(C2=NC3(CCN(C(=O)c4ccn[nH]4)CC3)ON2)cc1 | 0
